For 40 compounds, Potency and activity change, negative = cytotoxic results are on record in PubChem BioAssay (NCATS).

Inconclusive results are not listed. A number with no mark means an inactive call. Active and inactive are the calls of the source. Calls follow the shape of the dose curve; as a rule, active = well fitted cell-killing curve with a large enough effect; inconclusive = small, poorly fitted or top-dose-only effect; inactive = flat fitted curve, though single readings scatter.
% is scaled to controls: 0 for no effect and ±100 for the full control effect; potency is read from the fitted curve at half-maximal effect.

The nature of the assay: qHTS of pediatric cancer cell lines to identify multiple opportunities for drug repurposing: Primary screen for Rh18 cells (AID 1347102). Also: nearly all actives have a fitted effect of over 65% in size. Particulars: Rh18 rhabdomyosarcoma viability, CellTiter-Glo luminescence, 48 h; series mostly up to 46 µM. From the text:
Drug repurposing or repositioning has been offered as a strategy for drug development in oncology programs. This approach has special potential for childhood cancers and other rare or orphan diseases, where the expected return on new drug development has been a disincentive to pharmaceuticals.
In this project we exploit the poly-pharmacology of drugs to discover new indications via phenotypic screening of a panel of 19 well-characterized cell lines derived from solid tumors seen in children and adolescents. The goal is to identify approved drugs with previously unrecognized anticancer properties that has the potential to reveal new mechanisms and biological processes involved in carcinogenesis or drug resistance. We employed a titration-based paradigm (quantitative high-throughput screening or qHTS), where all compounds were tested at multiple concentrations for their effect on cell viability. Concentration-response curves (CRCs) were derived directly from the primary screen, and both potency and efficacy values were used to identify compounds with robust bioactivity profiles. We screened the NIH Chemical Genomics Center (NCGC) Pharmaceutical Collection (NPC) and Mechanism Interrogation Plate (MIPE) small molecule collections of approved and investigational compounds against these cell lines; and measured metabolically active cells after 48 hours of compound treatment as a proxy for cell viability.
Assay Submitter: Nathalia J. Martinez, National Center for Advancing Translational Sciences, National Institutes of Health, Rockville, MD, USA; email: natalia.martinez@nih.gov
[1] Shen, M et al. Quantitative high-throughput phenotypic screening of pediatric cancer cell lines identifies multiple opportunities for drug repurposing. Oncotarget 2017 Dec 19;9(4):4758-4772. PMID 29435139.
The cells were obtained from University of North Carolina (UNC), Pediatric Preclinical Testing Program (PPT), and Coriell Institute (CI).
qHTS cell viability assay:
Cells were assayed in growth media at a density of 500-1,000 cells/well. Five microliters of cells were dispensed into 1,536-well, white, solid-bottom, TC-treated plates (Greiner Bio One) using a multidrop dispenser and incubated at 37 degrees C, 5% CO2, under a humidified atmosphere for 5 hours. Twenty-three nanoliters of compounds and controls (neutral control DMSO or positive control bortezomib at final concentration of 2.3 µM) were subsequently transferred by Kalypsys pintool. For primary screens, the MIPE collection was tested at 11-point dilutions (final concentrations range from 0.78 nM to 46 µM) and the NPC collection at 8-point dilutions (final concentrations range from 0.59 nM to 46 µM). Compounds tested in follow-up screens were assayed at 11-point dilutions. Cells were incubated for 48 hours, followed by addition of 3 µL of CellTiter-Glo (Promega). After a 15 min incubation at room temperature, samples were analyzed for luminescence intensity using a ViewLux High-throughput CCD imager equipped with clear filters.
For orientation: Quantitative high-throughput screening tests each substance at several concentrations.
As to `CC[C@H](CO)Nc1nc(NCc2ccccc2)c2ncn(C(C)C)c2n1`, the Potency entry was “inactive”.
For `CN1CCN(c2ccc3nc(-c4c(N)c5c(F)cccc5[nH]c4=O)[nH]c3c2)CC1`, the Potency was 20.9 µM (active).
As to `CC1(C)OC2=C(C(=O)c3ccccc3C2=O)[C@H](NCc2ccccc2)[C@H]1O`, the Potency is 7.43 µM (active).
Consider `CC(C)c1cc(C(=O)N2Cc3ccc(CN4CCN(C)CC4)cc3C2)c(O)cc1O`, for which the Potency was 0.526 µM (active).
Same read-out and setting: to `O=C(c1cncc(Br)c1)N1CCC(N2CCCC2)CC1` belongs “inactive”; to `O=C(CCCCCCNC(=O)c1cnc(N(c2ccccc2)c2ccccc2)nc1)NO`, 5.9 µM (active); to `c1nc2nc(Nc3ccc(N4CCOCC4)cc3)nc(NC3CCCCC3)c2[nH]1`, 9.35 µM (active).
As to `CC(C)C[C@H](NC(=O)CNC(=O)c1cc(Cl)ccc1Cl)B(O)O`, the Potency was 0.235 µM (active).
The same measure, in the same setting: to `CCN(CC)CCNC(=O)c1ccc2nc(-c3ccccc3)c(-c3ccc(CN4CCC(n5c(=O)[nH]c6ccccc65)CC4)cc3)nc2c1` belongs 2.35 µM (active).
As to `COc1ccc(CC2c3cc(OC)c(OC)cc3CC[N+]2(C)CCC(=O)OCCCCCOC(=O)CC[N+]2(C)CCc3cc(OC)c(OC)cc3C2Cc2ccc(OC)c(OC)c2)cc1OC` (stereo not given), the activity change, negative = cytotoxic was -3.1% [at 9.22 µM].
Turning to `COc1ccc(-n2nc(C(N)=O)c3c2C(=O)N(c2ccc(N4CCCCC4=O)cc2)CC3)cc1`, the Potency entry was “inactive”.
Same read-out and setting: in the case of `COc1c(OCCCN2CCOCC2)ccc2c3n(c(=NC(=O)c4cnc(N)nc4)nc12)CCN3` it was 0.0812 µM (active).
For `CC[C@@H]1C(=O)N(C)c2cnc(Nc3ccc(C(=O)NC4CCC(N5CCN(CC6CC6)CC5)CC4)cc3OC)nc2N1C(C)C` (stereo not given in full), the Potency is 6.62 µM (active).
Take `CC(C)Nc1cc(C(F)(F)F)cc2nc(NC(=O)c3cccnc3)nn12`: the Potency entry was “inactive”.
The same measure, in the same setting: in the case of `Nc1ncnc2c1c(-c1cnc3[nH]ccc3c1)nn2C1CCCC1` it was 0.526 µM (active).
On the same count and under the same terms, in the case of `CCOC(=O)C1=C(C)NC2=C(C(=O)CC(C)(C)C2)C1c1ccc(-c2ccccc2)cc1` (stereo not given) it was 16.6 µM (active); in that of `Cc1coc2c1C(=O)C(=O)c1c-2ccc2c1CCCC2(C)C`, 20.9 µM (active); in that of `Cc1[nH]c2ccccc2c1CCNCc1ccc(C=CC(=O)NO)cc1`, 0.0935 µM (active).
The same measure, in the same setting: to `CC=CC1=C(C(=O)O)N2C(=O)[C@H](NC(=O)[C@H](N)c3ccc(O)cc3)[C@@H]2SC1` belongs “inactive”; to `Nc1ccn([C@@H]2O[C@H](CO)[C@H](O)C2(F)F)c(=O)n1`, “inactive”; to `O=C(NCCCNc1nc(Nc2cccc(NC(=O)N3CCCC3)c2)ncc1I)c1cccs1`, 14.8 µM (active).
As for `CC(C)CC(=O)Nc1n[nH]c2c1CN(C(=O)C1CCN(C)CC1)C2(C)C`, the Potency entry was “inactive”.
Turning to `Clc1cccc(-n2nnnc2NCc2ccccc2Oc2ccccn2)c1Cl`, the Potency result was “inactive”.
On the same count and under the same terms, in the case of `CC[C@@H]1C(=O)N(C)c2cnc(Nc3ccc(C(=O)NC4CCN(C)CC4)cc3OC)nc2N1C1CCCC1` it was 5.9 µM (active); in that of `CC1=C(CO)C(=O)O[C@@H]([C@@H](C)[C@H]2CC[C@H]3[C@@H]4C[C@H]5O[C@]56[C@@H](O)C=CC(=O)[C@]6(C)[C@@H]4CC[C@]23C)C1`, 2.64 µM (active).
With `Cc1nc(Nc2n[nH]c3c2CN(C(=O)N[C@H](CN(C)C)c2ccccc2)C3(C)C)c2sccc2n1`, the Potency was 1.32 µM (active).
On to `COc1cc2c(Oc3ccc4[nH]c(C)cc4c3F)ncnc2cc1OCCCN1CCCC1`, for which the Potency was 18.7 µM (active).
The same measure, in the same setting: to `Cc1nc2ccc(CN(C)c3ccc(C(=O)N[C@@H](CCC(=O)O)C(=O)O)s3)cc2c(=O)[nH]1` belongs “inactive”.
On the same count and under the same terms, to `CC(C)(C)c1cc(NC(=O)Nc2ccc(-c3cn4c(n3)sc3cc(OCCN5CCOCC5)ccc34)cc2)no1` belongs “inactive”; to `NC(=O)Nc1cc(-c2cccc(F)c2)sc1C(=O)N[C@H]1CCCNC1`, 13.2 µM (active).
The same measure, in the same setting: to `O=C1CCC[C@@H]2[C@H]3CCC[N+]4([O-])CCC[C@@H](CN12)[C@@H]34` (stereo not given in full) belongs “inactive”.
On to `c1cc(-c2cnn3cc(-c4ccc(OCCN5CCCCC5)cc4)cnc23)ccn1`, for which the Potency is 20.9 µM (active).
Same read-out and setting: to `COc1cc2c(cc1-c1c(C)noc1C)ncc1[nH]c(=O)n([C@H](C)c3ccccn3)c12` belongs 5.9 µM (active); to `COc1cc(=C2C=c3ccccc3=N2)[nH]c1=Cc1[nH]c(C)cc1C`, 10.5 µM (active).
Turning to `Cn1c(CNc2ccc(C(=N)N)cc2)nc2cc(C(=O)N(CCC(=O)O)c3ccccn3)ccc21`, the Potency result is “inactive”.
Still for that read-out and setting: to `CN1CCN(c2cc(C(=O)Nc3ccc4c(c3)-c3c(c(C(N)=O)nn3-c3ccc(F)cc3)CC4)c(Cl)cn2)CC1` belongs 20.9 µM (active).
Same read-out and setting: to `CNC(=O)c1ccc(N2C(=S)N(c3cnc(C#N)c(C(F)(F)F)c3)C(=O)C23CCC3)cc1F` belongs 14.8 µM (active).
With `Nc1ccc(C(=O)c2cc3c(ccc4ccccc43)[nH]2)cc1`, the Potency result is “inactive”.
Regarding `CCCn1c(=O)c2[nH]c(-c3cnn(Cc4cccc(C(F)(F)F)c4)c3)nc2n(CC)c1=O`, the Potency result is “inactive”.
Take `NC(=O)c1cccc2cn(-c3ccc([C@@H]4CCCNC4)cc3)nc12`: the Potency entry was “inactive”.
